Laboratory results published in PubChem BioAssay (Tox21).
“And” between values parts separate entries of the source, which are not always exact repeats. Equal values may be shown once. Records with an inconclusive call do not appear. A number with no mark means an inactive call. The source made the active and inactive calls. Calls follow the shape of the dose curve; as a rule, active = well fitted inhibition curve with a large enough effect in the repeat runs; inconclusive = weak or mixed curves; inactive = no such curve, though single readings can be large or run the other way.
% is scaled to controls: 0 for no effect and ±100 for the full control effect; potency is read from the fitted curve at half-maximal effect.

Assay: qHTS assay to identify small molecule antagonists of the thyroid receptor (TR) signaling pathway (AID 743065); also: nearly all actives have a fitted effect of over 55% in size
Conditions: GH3.TRE-Luc, T3-stimulated luciferase inhibition, 23.5 h; series mostly up to 70.3 µM; activity, negative = inhibition: at the top concentration
Excerpt: U.S. Tox21 Program National Center for Advancing Translational Sciences [NCATS] NIH Chemical Genomics Center [NCGC] U.S. Environmental Protection Agency [EPA] National Institutes of Environmental Health Sciences [NIEHS] National Toxicology Program [NTP] U.S. Food and Drug Administration [FDA] Tox21 Assay Overview: Thyroid receptor (TR), a nuclear hormone receptor, plays an important role in development, proliferation, differentiation, metabolism, brain function, and cardiovascular system. […] To profile the Tox21 10K compound library in TR signaling, a cell-based GH3-TRE-Luc assay (GH3.TRE-Luc cell line, developed by the laboratory of Dr. Albertinka J. Murk, Wageningen University) was used to measure the inhibition of TR. GH3 (rat pituitary tumor) cells stably expressing a TR activity sensor consisting of two TR response elements and a luciferase reporter gene.
Tox21 Assay Protocol Summary: GH3.TRE-Luc cells were dispensed at 1500 cells/4 uL/well into 1536-well white solid bottom plates using a Multidrop Combi dispenser (Thermo Fisher Scientific Inc., Waltham, MA). After the assay plates were incubated at 37 C for 4 hours, 23 nL of library compound or DMSO controls was transferred to the assay plates by a pintool station (Kalypsys, San Diego, CA), followed by addition of 1 ul of T3 (1 nM, final concentration in the wells) to stimulate TR transactivation. The assay plates were incubated at 37 C for 23.5 h, and then 1 uL of CellTiter-Fluor reagent (Promega, Madision, WI) of measuring cytotoxicity was added to each well using a Bioraptr Flying Reagent Dispenser (FRD) workstation (Beckman Coulter, Indianapolis, IN, USA). The plates were incubated at 37 C and 5% CO2 for additional 30 min, and fluorescence intensity was measured by a ViewLux plate reader (PerkinElmer, Shelton, CT). For measuring luciferase reporter gene activity, 4 uL of ONE-Glo Luciferase Assay reagent (Promega) was added to each well using a Bioraptr FRD (Beckman Coulter), followed by 30 min incubation at room temperature. The luminescence intensity of plates was recorded by a ViewLux plate reader (PerkinElmer, Shelton, CT).
With `O=C1c2ccccc2CN2C(=O)c3ccccc3CN12` the “activity, negative = inhibition” value was 0.807%.
For `CN1CCN(CCCN2c3ccccc3Sc3ccc(C(F)(F)F)cc32)CC1`, the Potency was 9.44 µM (active).
For `CC[C@H]1OC(=O)[C@H](C)C(=O)[C@H](C)[C@@H](O[C@@H]2O[C@H](C)C[C@H](N(C)C)[C@H]2O)[C@](C)(OC)C[C@@H](C)C(=O)[C@H](C)[C@H]2N(CCCCn3cnc(-c4cccnc4)c3)C(=O)O[C@]12C`, the “activity, negative = inhibition” value was 6.25%.
With `N=C(N)c1ccc(/C=C/c2ccc(C(=N)N)cc2O)cc1` the “activity, negative = inhibition” value was 1.5%.
In the case of `N[C@H](CO)C(=O)O`, the “activity, negative = inhibition” value is reported as 14.2%.
In the case of `CCCCCCCCCCCCCCCCCCNC(=O)OC1CCN(C(=O)OC[C@H](COC(=O)N(Cc2cccc[n+]2CC)C(=O)c2ccccc2OC)OC)CC1`, the Potency is reported as 13.3 µM (active).
With `Cc1cc(C(=O)NCCc2ccc(S(=O)(=O)NC(=O)NN3CCCCCC3)cc2)no1` the “activity, negative = inhibition” value was 4.29%.
For `NCCCC[C@H](NC(=O)[C@@H]1CCCN1C(=O)[C@@H]1CSSC[C@H](N)C(=O)N[C@@H](Cc2ccc(O)cc2)C(=O)N[C@@H](Cc2ccccc2)C(=O)N[C@@H](CCC(N)=O)C(=O)N[C@@H](CC(N)=O)C(=O)N1)C(=O)NCC(N)=O`, the Potency was “inactive”.
For `CN1CCN(CCCN2c3ccccc3Sc3ccc(Cl)cc32)CC1`, the Potency was 6.68 µM (active).
In the case of `O=C1c2ccccc2C(=O)C1c1ccc(F)cc1`, the “activity, negative = inhibition” value is reported as 6.69%.
In the case of `CCCCCCCCCCCCCCCCC(C(=O)O)C(O)(CC(=O)O)C(=O)O` (stereo not given), the Potency is reported as 26.6 µM (active).
In the case of `CN1CC[C@H](c2c(O)cc(O)c3c(=O)cc(-c4ccccc4Cl)oc23)[C@H](O)C1`, the Potency is reported as 0.15 µM (active).
With `CNC(=O)OCc1cccc(COC(=O)NC)n1` the “activity, negative = inhibition” value was 10.5%.
In the case of `O=C(O)c1cc2cc(Cc3cccnc3)ccc2o1`, the “activity, negative = inhibition” value is reported as 18.4%.
With `CC(C)CCC[C@@H](C)[C@H]1CC[C@H]2[C@@H]3CC[C@@H]4C[C@H](O)CC[C@]4(C)[C@H]3CC[C@]12C` the “activity, negative = inhibition” value was 8.34%.
With `O=C[C@H](O)[C@@H](O)[C@@H](O)[C@H](O)CO` the “activity, negative = inhibition” value was 7.78%.
With `CCCC(CCC)C(=O)OC1C[C@H]2CC[C@@H](C1)[N+]2(C)C` (stereo not given in full) the Potency was “inactive”.
For `CN1C(=O)C[C@@H](C(=O)N[C@@H](Cc2cnc[nH]2)C(=O)N2CCC[C@H]2C(N)=O)NC1=O`, the “activity, negative = inhibition” value was 0.505%.
In the case of `CC(=O)NC[C@H]1CN(c2ccc(N3CCOCC3)c(F)c2)C(=O)O1`, the “activity, negative = inhibition” value is reported as 1.53%.
For `Cc1cnc(C(=O)O)c[n+]1[O-]`, the Potency was “inactive”.
With `CCN(CC)CCOC[C@H]1O[C@@H](O)[C@H](OCCN(CC)CC)[C@@H](O)[C@@H]1O` the “activity, negative = inhibition” value was 1.1%.
For `CCCOC(=O)c1ccc(O)cc1`, the Potency was “inactive”.
With `Cc1cc(F)ccc1-c1cc(N2CC[C@@H](O)[C@H]2CO)ncc1N(C)C(=O)C(C)(C)c1cc(C(F)(F)F)cc(C(F)(F)F)c1` the Potency was 9.54 µM (active).
In the case of `CCCCCCCCCCCCCC(=O)OCC(COP(=O)([O-])OCC[N+](C)(C)C)OC(=O)CCCCCCCCCCCCC` (stereo not given), the “activity, negative = inhibition” value is reported as 1.35%.
With `CCCCC/C=C\C=C\C(=O)OCC` the Potency was 28.4 µM (active).
For `C[S+](CC[C@H](N)C(=O)O)C[C@H]1O[C@@H](n2cnc3c(N)ncnc32)[C@H](O)[C@@H]1O` (stereo not given in full), the Potency was “inactive”.
For `CC(C)C[C@@H](NC(=O)[C@@H](O)[C@H](N)Cc1ccccc1)C(=O)O`, the “activity, negative = inhibition” value was 7.14%.
With `CC(Cc1ccc(O)c(O)c1)C(C)Cc1ccc(O)c(O)c1` (stereo not given) the Potency was 7.7 µM (active).
For `CCCCCCCC1CCC(=O)O1` (stereo not given), the “activity, negative = inhibition” value was 15.9%.
For `CC(C)C[C@H](NC(=O)[C@@H](COC(C)(C)C)NC(=O)[C@H](Cc1ccc(O)cc1)NC(=O)[C@H](CO)NC(=O)[C@H](Cc1c[nH]c2ccccc12)NC(=O)[C@H](Cc1cnc[nH]1)NC(=O)[C@@H]1CCC(=O)N1)C(=O)N[C@@H](CCCN=C(N)N)C(=O)N1CCC[C@H]1C(=O)NNC(N)=O`, the Potency was “inactive”.
For `CC[C@@H](C)[C@H](N)C(=O)O`, the “activity, negative = inhibition” value was 6.13%.
For `COc1ccc(/C=N/NC(=O)c2ccncc2)c(C(=O)O)c1OC`, the “activity, negative = inhibition” value was 7.96%.
For `Cc1cc(=O)c(C(=O)N[C@@H](C(=O)N[C@@H]2C(=O)N3C(C(=O)O)=C(CSc4nnnn4C)CS[C@H]23)c2ccc(O)cc2)c[nH]1`, the “activity, negative = inhibition” value was 11%.
In the case of `COc1cc(/C=C/C(=O)CC(=O)/C=C/c2ccc(O)c(OC)c2)ccc1O`, the Potency is reported as 23.7 µM (active) and 17.3 µM (active).
With `FC(F)(F)COCC(F)(F)F` the “activity, negative = inhibition” value was 8.51%.
With `CCCCCCCCCC[N+](C)(CCCCCCCCCC)CCC[Si](OC)(OC)OC` the Potency was 21.7 µM (active).
In the case of `C/C(=C(/CCO)SSCC1CCCO1)N(C=O)Cc1cnc(C)nc1N` (stereo not given), the “activity, negative = inhibition” value is reported as -8.2%.
With `O=C(CCCN1CCN2CCCC2C1)c1ccc(F)cc1` (stereo not given) the “activity, negative = inhibition” value was 2.59%.
With `Nc1ccc(N)c([N+](=O)[O-])c1` the “activity, negative = inhibition” value was -8.17%.
With `COC1=C(OC)C(=O)C(C/C=C(\C)CC/C=C(\C)CC/C=C(\C)CC/C=C(\C)CC/C=C(\C)CC/C=C(\C)CC/C=C(\C)CC/C=C(\C)CC/C=C(\C)CCC=C(C)C)=C(C)C1=O` the Potency was “inactive”.
